Bioassay records as filed in PubChem.
PostGolgi ctrl – inhibits growth of the yeast control strain. efflux-deficient yeast background strain, growth absorbance A615, 16 h. inhibition, % at 10 µM. hit rate 5% among 98,000. AID 738
CYP2C19 inh – blocks human cytochrome P450 2C19; AID 778; hit rate 21% among 96,000; CYP2C19 Supersomes, luciferin-H EGE luminescence, 30 min; inhibition, % at 5 µM;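 active = CYP2C19 inhibition above a set limit at 5 µM in the primary screen, cut at about 50% in these data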
Target sequence (P33261 whole entry, looked up): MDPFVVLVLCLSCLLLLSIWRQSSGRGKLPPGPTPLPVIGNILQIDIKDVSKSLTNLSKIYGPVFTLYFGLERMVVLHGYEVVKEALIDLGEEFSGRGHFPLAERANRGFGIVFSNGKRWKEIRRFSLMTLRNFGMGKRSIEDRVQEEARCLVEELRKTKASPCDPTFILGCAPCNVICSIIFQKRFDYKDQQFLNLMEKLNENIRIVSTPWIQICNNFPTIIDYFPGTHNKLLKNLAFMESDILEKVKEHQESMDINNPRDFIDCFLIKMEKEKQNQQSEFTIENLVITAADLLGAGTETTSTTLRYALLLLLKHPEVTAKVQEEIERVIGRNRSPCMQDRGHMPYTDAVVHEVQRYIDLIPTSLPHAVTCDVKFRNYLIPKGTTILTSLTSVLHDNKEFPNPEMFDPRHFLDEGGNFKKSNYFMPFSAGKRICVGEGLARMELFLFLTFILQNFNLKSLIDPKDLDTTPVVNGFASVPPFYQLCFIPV
CYP2C9 activ – increases human cytochrome P450 2C9 activity | AID 1024 | hit rate 1.4% among 96,000 | activation factor at 5 µM | P11712 | recombinant CYP2C9, luciferin-H conversion, luminescence; hits give high values; factor 1 = untreated enzyme, 0 = blocked;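 active = activation factor of 2 or more for CYP2C9 at a 5 µM dose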
PostGolgi yeast – growth inhibition of a yeast mutant, post-Golgi transport screen; hit rate 0.9% among 98,000; post-Golgi transport phenotypic cell assay; AID 739; inhibition, % at 10 µM;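 also: yeast cells grown in 1536-well plates; yeast grown about 18 h at 30C before absorbance read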
CYP2C9 inhib – human CYP2C9 inhibition; inhibition, % at 5 µM; AID 777; hit rate 20% among 96,000; CYP2C9 Supersomes, luciferin-H conversion, luminescence;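 active = blocking of liver enzyme CYP2C9 beyond about 50% at 5 µM, limit read from the data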
CYP2C19 act – increases human CYP2C19 enzyme activity. P33261. recombinant CYP2C19, luciferin-H EGE luminescence; hits give high values; 0 = fully inhibited enzyme, 1 = untreated enzyme. activation factor at 5 µM. 96,000 tested, under 10 active. AID 1025;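 active = activation factor of at least 2 at 5 µM in the primary screen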
A number is an active result; - = inactive; . = no result given. Only some compounds are listed: those with a hit (about 32% of all), similar ones and a draw of the others. Rule as the data show it, unless noted: active = inhibition above about 30%; inactive = the rest.

SMILES	PostGolgi ctrl	CYP2C19 inh	CYP2C9 activ	PostGolgi yeast	CYP2C9 inhib	CYP2C19 act
CCOC(=O)c1cccc(N2C(=O)C3C(C2=O)C2C=CC3C23CC3)c1 (stereo not given)	-	-	-	-	-	-
CCC1(CC)Nc2ccccc2C(=O)N1c1ccc(NC(C)=O)cc1	-	74	-	-	-	-
Cc1ccc(-n2c(SCc3ccc([N+](=O)[O-])cc3)nc3ccccc3c2=O)cc1	-	-	-	-	-	-
O=c1nc2ccccc2c(NS(=O)(=O)c2ccc(Cl)cc2)n1-c1ccccc1	-	-	-	-	-	-
CCCn1c(=O)c2ccccc2n2c(SCCOc3ccc(OC)cc3)nnc12	-	-	-	-	-	-
COc1ccc(C(=O)O)cc1Nc1cc(C)nc2ncnn12	-	-	-	-	-	-
COc1ccccc1N1CCN(C(=O)CN(c2ccccc2OC)S(=O)(=O)c2ccccc2)CC1	-	75	-	-	90	-
COCc1nnc(NC(=O)c2sc3ccccc3c2Cl)s1	30	-	-	-	-	-
O=C(CCCn1c(=O)[nH]c2cc(Cl)ccc2c1=O)N1CCN(c2ccc([N+](=O)[O-])cc2)CC1	-	-	-	-	-	-
Cc1ccc(N(CC(=O)NC2CC3CCC2C3)S(C)(=O)=O)cc1C (stereo not given)	-	73	-	-	-	-
NC(=O)c1ccc(C(F)(F)F)n(Cc2ccccc2Cl)c1=O	44.4	68.7	-	-	-	-
CCn1c(=O)c2ccccc2n2c(SCC(=O)NCc3cccs3)nnc12	-	-	-	-	-	-
O=S(=O)(c1cccc(-c2nnc(SCc3ccc(Cl)cc3)o2)c1)N1CCCCC1	-	69.4	-	-	87.3	-
O=C(O)CCc1ccc(-c2ccc(Cl)cc2)n1CCC(=O)O	-	-	-	-	-	-
CN(C)c1oc(COc2ccccc2F)nc1C#N	-	92.4	-	-	-	-
CC(C)(C)c1ccc(S(=O)(=O)N2C=CC(C(F)(F)F)=NCC2)cc1	-	86	-	-	-	-
CCOC(=O)Cn1c(=O)oc2cc(S(=O)(=O)NCCc3ccc(OCC)c(OCC)c3)ccc21	-	-	-	-	56	-
O=C(Cc1cccs1)Nn1c(Cc2cccs2)nc2ccccc2c1=O	-	-	-	-	72	-
Cc1ccc(CN2CN(S(=O)(=O)c3cccs3)c3nc4ccccc4nc32)cc1	-	-	-	-	56	-
COc1ccc(C2NC(=O)NC(O)(C(F)(F)F)C2C(=O)c2ccc(C)cc2)cc1 (stereo not given)	-	-	-	-	-	-
COc1ccc(CCCc2nnc(SCC(=O)Nc3cc(C)ccc3C)o2)cc1	-	-	-	-	63	-
CCOC(=O)N1CCN(Cc2nc3c(c(=O)[nH]c(=O)n3C)n2CCCc2ccccc2)CC1	-	-	-	-	-	-
Cc1ccc2c(c1)OC(=O)CC2c1ccccc1 (stereo not given)	-	68	-	-	-	-
NC1=NC2(CCCCC2)N(c2cccc(Cl)c2)C(N)=N1	-	-	-	-	-	-
CCOC(=O)N1CCN(C(=O)CN(c2cccc(C)c2)S(=O)(=O)c2ccc(C)cc2)CC1	-	72	-	-	74	-
SMILES	PostGolgi ctrl	CYP2C19 inh	CYP2C9 activ	PostGolgi yeast	CYP2C9 inhib	CYP2C19 act
Nc1c(C(=O)NC23CC4CC(CC(C4)C2)C3)sc2nc3c(c(C(F)(F)F)c12)CCC3	-	-	-	-	-	-
COc1ccc(OCc2nnc(SC3CCOC3=O)n2-c2ccccc2)cc1 (stereo not given)	-	84	-	-	-	-
CN1CCN(C(=O)c2cc3nc(-c4ccccc4)cc(-c4ccccc4)n3n2)CC1	-	-	-	-	-	-
COc1cc(CC(=O)O)c(C(C)=O)cc1OC	-	-	-	-	-	-
COc1ccc(C2C(C(=O)N3CCOCC3)=C(C)NC3=C2C(=O)CC(C)(C)C3)c(OC)c1 (stereo not given)	-	.	.	-	.	.
O=C(CSc1ccc2nnc(-c3ccccn3)n2n1)NCc1ccco1	-	.	.	-	.	.
Cc1ccc(C(NC(=O)N2CCOCC2)=C(Cl)Cl)cc1F	-	-	-	-	-	-
Cn1nnnc1SCCNCc1cccnc1	-	-	-	-	-	-
COc1ccc(C2(C(=O)N3CCCC3)CCOCC2)cc1OC	-	-	-	-	-	-
COC(=O)c1cc(OC)c(OCc2cc(C(=O)OC)oc2C)c(OC)c1	-	52	-	-	-	-
